The full data set covers some 7,900 targets. This sample favours those with a hit. About 0.6% of all pairs of compound and target were hits.
Legend:
Assay in all cases: log2 fold change, soluble protein after heating vs DMSO (PISA); higher = thermal stabilisation; K562 cells, 10 uM, 30 min; active = over 0.2 and 3.5 SD of the protein, either way, in both replicates (recomputed)
[1] = compound: CC1=C(C=C(C=C1)NC(=O)C2=CC(=CC=C2)C(C)(C)C#N)NC3=CC4=C(C=C3)N=CN(C4=O)C
In short: (§1)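 K562 cells (2×10^6 cells/mL) were treated with 10 μM compound for 30 min, and aliquots were heated for 3 min over 48°C-58°C. Pooled aliquots were extracted in PBS with 0.5% NP-40 at 4°C, and the supernatant after 21,000xg for 90 min was measured by TMTpro 16plex LC-MS/MS with channel sums equalised. Reported thermal stability, relative to control samples and from duplicates, is a log2 fold change.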

[2] = compound: CC1=C(C=C(C=C1)NC(=O)C2=CC(=CC=C2)N(C)C)NC(=O)C3=CC=C(C=C3)O
In short: as §1

[3] = compound: CC1=CC=C(C=C1)SC2=C3C=C(SC3=CN=C2)C(=O)N
In short: as §1

[4] = compound: CC1=NC(=CC=C1)C2=C(N=C(N2)C(C)(C)C)C3=CC4=NC=CN=C4C=C3
In short: as §1

[5] = compound: CCCCN(Cc1ccc(C(=O)NO)cc1)C(=O)Nc1ccccc1 [Nexturastat A]
In short: as §1

[6] = compound: CCCS(=O)(=O)Nc1ccc(F)c(C(=O)c2c[nH]c3ncc(-c4ccc(Cl)cc4)cc23)c1F [vemurafenib]
In short: as §1

[7] = compound: CCCS(=O)(=O)Nc1ccc(F)c(C(=O)c2c[nH]c3ncc(Cl)cc23)c1F
In short: as §1

[8] = compound: CCCc1cc(C)[nH]c(=O)c1CNC(=O)c1cc(-c2ccnc(N3CCN(C)CC3)c2)cc2c1cnn2C(C)C
In short: as §1

[9] = compound: CCN(CC)Cc1ccc2cc(COC(=O)Nc3ccc(C(=O)NO)cc3)ccc2c1 [givinostat]
In short: as §1

[10] = compound: CCN(CCCOc1ccc2c(Nc3cc(CC(=O)Nc4cccc(F)c4)[nH]n3)ncnc2c1)CCOP(=O)(O)O [barasertib]
In short: as §1

[11] = compound: CC[C@@H]1C(=O)N(C)c2cnc(Nc3ccc(C(=O)NC4CCN(C)CC4)cc3OC)nc2N1C1CCCC1
In short: as §1

[12] = compound: CC[C@@H]1C(=O)N(C)c2cnc(Nc3ccc(C(=O)N[C@H]4CC[C@H](N5CCN(CC6CC6)CC5)CC4)cc3OC)nc2N1C(C)C [volasertib]
In short: as §1

[13] = compound: CC[C@H](C)N1C=C(C2=C(C=C(C=C21)C3=CN=C(C=C3)N4CCNCC4)C(=O)NCC5=C(C=C(NC5=O)C)C)C
In short: as §1

[14] = compound: CC[C@H](C)[C@@H](C(=O)N[C@@H]([C@@H](C)O)C(=O)N[C@@H](CC(C)C)C(=O)[C@]1(CO1)C)NC(=O)[C@H]([C@@H](C)CC)N(C)C(=O)C [epoxomicin]
In short: as §1

[15] = compound: CCn1c(C(=O)N(C2CC2)C2CC2)cc2c3c(ncn3C)c(Nc3cc(C)n(C)n3)nc21
In short: as §1

[16] = compound: CCn1cc(-c2ccnc3[nH]c(-c4cccc(CN(C)C)c4)cc23)c(-c2ccc(NC(=O)N(C)C)cc2)n1
In short: as §1

[17] = compound: CN(C)CC(=O)Nc1ccc2[nH]c(=O)c3ccccc3c2c1
In short: as §1

[18] = compound: CN(CCOC1=CC=C(C=C1)C[C@H]2C(=O)NC(=O)S2)C3=CC=CC=N3 (racemic) [rosiglitazone]
In short: as §1

[19] = compound: CN1C2=C(C3=C1C(=O)N(N=C3)CC4=CC(=CC=C4)N)SC(=C2)S(=O)C
In short: as §1

[20] = compound: CN1CCC(CNc2ccc3ncc(-c4cccc(OC(F)(F)F)c4)n3n2)CC1
In short: as §1

Measured: log2 fold change

PI4K2A (UniProt Q9BTU6)
inactive: [1] -0.037 | [2] -0.02 | [3] 0.004 | [4] 0.023 | [5] -0.005 | [6] 0.023 | [7] 0.015 | [8] -0.036 | [9] -0.008 | [10] -0.011 | [11] -0.075 | [12] -0.081 | [13] 0.009 | [14] 0.027 | [15] 0.037 | [16] -0.023 | [17] -0.014 | [18] 0.055 | [19] 0.009 | [20] -0.146

PRKAB2 (UniProt O43741)
Chain of UniProt O43741 (O43741 whole entry, looked up): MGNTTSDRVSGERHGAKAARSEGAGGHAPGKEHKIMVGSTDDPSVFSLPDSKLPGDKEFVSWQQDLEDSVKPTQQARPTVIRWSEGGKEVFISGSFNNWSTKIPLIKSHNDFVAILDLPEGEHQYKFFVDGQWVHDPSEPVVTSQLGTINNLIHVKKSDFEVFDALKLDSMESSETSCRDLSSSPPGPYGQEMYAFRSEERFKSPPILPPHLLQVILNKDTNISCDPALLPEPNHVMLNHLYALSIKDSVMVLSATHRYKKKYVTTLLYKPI
inactive: [1] 0.122 | [2] -0.015 | [3] 0.106 | [4] 0.118 | [5] -0.079 | [6] 0.074 | [7] 0.177 | [8] -0.18 | [9] 0.027 | [10] 0.067 | [11] 0.085 | [12] -0.185 | [13] 0.022 | [14] 0.205 | [15] 0.013 | [16] -0.089 | [17] 0.067 | [18] 0.044 | [19] 0.043 | [20] -0.247

PPT1 (UniProt P50897)
Chain of UniProt P50897 (P50897 whole entry, looked up): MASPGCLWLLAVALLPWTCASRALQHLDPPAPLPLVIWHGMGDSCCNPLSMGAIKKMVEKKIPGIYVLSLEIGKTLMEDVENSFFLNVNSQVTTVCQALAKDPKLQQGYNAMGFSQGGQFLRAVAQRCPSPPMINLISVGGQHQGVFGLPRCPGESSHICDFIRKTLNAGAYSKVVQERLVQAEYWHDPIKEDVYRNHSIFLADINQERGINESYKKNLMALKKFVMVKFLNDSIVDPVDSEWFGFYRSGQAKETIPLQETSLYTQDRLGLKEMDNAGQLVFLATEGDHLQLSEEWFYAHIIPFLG
active: [11] -1.41 | [12] -1.9 | [20] -0.925
inactive: [1] -0.017 | [2] 0.009 | [3] 0.046 | [4] 0.013 | [5] -0.081 | [6] 0 | [7] -0.003 | [8] -0.107 | [9] -0.022 | [10] -0.017 | [13] -0.041 | [14] 0.014 | [15] 0.015 | [16] 0.01 | [17] -0.009 | [18] -0.008 | [19] -0.035

PARG (UniProt Q86W56)
Chain of UniProt Q86W56 (Q86W56 whole entry, looked up): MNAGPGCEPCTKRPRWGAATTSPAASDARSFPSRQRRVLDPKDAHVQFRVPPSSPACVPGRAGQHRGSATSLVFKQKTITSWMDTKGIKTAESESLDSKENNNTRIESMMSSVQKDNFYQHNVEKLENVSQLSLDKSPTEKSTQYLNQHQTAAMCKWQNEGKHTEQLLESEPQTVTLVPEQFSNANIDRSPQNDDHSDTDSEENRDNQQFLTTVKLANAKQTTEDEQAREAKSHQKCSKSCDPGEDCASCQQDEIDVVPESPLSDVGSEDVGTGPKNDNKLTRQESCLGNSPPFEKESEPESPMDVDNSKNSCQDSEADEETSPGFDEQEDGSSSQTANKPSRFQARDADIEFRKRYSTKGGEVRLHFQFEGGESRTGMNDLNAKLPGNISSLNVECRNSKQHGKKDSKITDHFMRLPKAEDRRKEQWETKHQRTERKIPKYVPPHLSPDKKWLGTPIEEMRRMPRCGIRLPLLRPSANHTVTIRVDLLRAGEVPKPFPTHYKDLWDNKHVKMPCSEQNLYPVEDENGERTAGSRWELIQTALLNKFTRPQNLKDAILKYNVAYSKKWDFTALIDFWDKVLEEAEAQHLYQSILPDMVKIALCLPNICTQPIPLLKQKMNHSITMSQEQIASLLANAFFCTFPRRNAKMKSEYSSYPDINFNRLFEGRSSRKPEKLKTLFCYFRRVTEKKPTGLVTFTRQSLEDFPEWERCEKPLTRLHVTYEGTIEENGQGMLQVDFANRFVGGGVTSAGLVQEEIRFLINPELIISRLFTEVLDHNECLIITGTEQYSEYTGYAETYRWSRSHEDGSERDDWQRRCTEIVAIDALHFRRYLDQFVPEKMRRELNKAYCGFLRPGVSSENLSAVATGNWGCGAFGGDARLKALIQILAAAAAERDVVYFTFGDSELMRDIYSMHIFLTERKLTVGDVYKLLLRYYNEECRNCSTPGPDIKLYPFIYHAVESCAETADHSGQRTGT
inactive: [1] 0.126 | [2] -0.064 | [3] -0.008 | [4] 0.025 | [5] 0.018 | [6] 0.087 | [7] -0.006 | [8] -0.003 | [9] 0.107 | [10] 0.07 | [11] 0.036 | [12] -0.025 | [13] 0.059 | [14] 0.004 | [15] -0.126 | [16] -0.016 | [17] 0.09 | [18] 0.059 | [19] 0.005 | [20] -0.126

PSPC1 (UniProt Q8WXF1)
Chain of UniProt Q8WXF1 (Q8WXF1 whole entry, looked up): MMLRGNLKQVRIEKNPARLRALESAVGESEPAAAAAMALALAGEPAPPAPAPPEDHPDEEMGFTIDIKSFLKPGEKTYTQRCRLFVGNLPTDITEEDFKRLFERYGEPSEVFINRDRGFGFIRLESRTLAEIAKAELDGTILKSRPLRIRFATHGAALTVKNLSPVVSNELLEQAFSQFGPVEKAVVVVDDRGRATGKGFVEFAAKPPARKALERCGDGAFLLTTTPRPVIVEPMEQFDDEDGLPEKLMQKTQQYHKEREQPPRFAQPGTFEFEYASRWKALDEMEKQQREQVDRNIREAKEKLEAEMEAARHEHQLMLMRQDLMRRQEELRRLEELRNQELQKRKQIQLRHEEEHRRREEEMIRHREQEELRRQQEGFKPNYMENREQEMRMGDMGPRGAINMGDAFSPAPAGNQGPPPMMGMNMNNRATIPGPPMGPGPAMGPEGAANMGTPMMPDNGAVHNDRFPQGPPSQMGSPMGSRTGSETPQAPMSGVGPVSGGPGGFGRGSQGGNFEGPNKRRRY
inactive: [1] 0.022 | [2] 0.011 | [3] 0.01 | [4] 0.007 | [5] 0.053 | [6] -0.003 | [7] 0.135 | [8] 0.167 | [9] 0.036 | [10] 0.01 | [11] -0.046 | [12] -0.167 | [13] 0.1 | [14] 0.031 | [15] 0.003 | [16] -0.054 | [17] 0.012 | [18] -0.058 | [19] 0.041 | [20] 0.029

POLR3K (UniProt Q9Y2Y1)
Chain of UniProt Q9Y2Y1 (Q9Y2Y1 whole entry, looked up): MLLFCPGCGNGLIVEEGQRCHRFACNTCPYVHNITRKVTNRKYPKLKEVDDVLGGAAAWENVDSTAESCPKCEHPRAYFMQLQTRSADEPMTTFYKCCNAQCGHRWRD
inactive: [1] -0.028 | [2] 0.098 | [3] 0 | [4] -0.014 | [5] -0.04 | [6] -0.067 | [7] -0.066 | [8] -0.038 | [9] -0.013 | [10] 0.003 | [11] -0.077 | [12] 0.056 | [13] -0.018 | [14] 0.067 | [15] -0.061 | [16] 0.038 | [17] -0.048 | [18] -0.045 | [19] -0.012 | [20] -0.01

PMM1 (UniProt Q92871)
Chain of UniProt Q92871 (Q92871 whole entry, looked up): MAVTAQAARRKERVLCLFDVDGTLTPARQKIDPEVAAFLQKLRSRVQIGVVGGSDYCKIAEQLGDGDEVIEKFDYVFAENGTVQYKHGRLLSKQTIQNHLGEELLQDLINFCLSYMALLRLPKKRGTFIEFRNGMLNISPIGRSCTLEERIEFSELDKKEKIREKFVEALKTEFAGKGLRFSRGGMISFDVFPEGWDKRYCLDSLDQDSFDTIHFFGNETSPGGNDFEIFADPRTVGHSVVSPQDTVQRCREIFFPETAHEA
inactive: [1] -0.164 | [2] 0.007 | [3] -0.037 | [4] 0.027 | [5] -0.037 | [6] -0.007 | [7] -0.012 | [8] -0.165 | [9] -0.013 | [10] -0.003 | [11] -0.029 | [12] -0.239 | [13] -0.024 | [14] -0.002 | [15] -0.025 | [16] 0.08 | [17] 0.009 | [18] 0.047 | [19] -0.061 | [20] -0.018

PLIN2 (UniProt Q99541)
Chain of UniProt Q99541 (Q99541 whole entry, looked up): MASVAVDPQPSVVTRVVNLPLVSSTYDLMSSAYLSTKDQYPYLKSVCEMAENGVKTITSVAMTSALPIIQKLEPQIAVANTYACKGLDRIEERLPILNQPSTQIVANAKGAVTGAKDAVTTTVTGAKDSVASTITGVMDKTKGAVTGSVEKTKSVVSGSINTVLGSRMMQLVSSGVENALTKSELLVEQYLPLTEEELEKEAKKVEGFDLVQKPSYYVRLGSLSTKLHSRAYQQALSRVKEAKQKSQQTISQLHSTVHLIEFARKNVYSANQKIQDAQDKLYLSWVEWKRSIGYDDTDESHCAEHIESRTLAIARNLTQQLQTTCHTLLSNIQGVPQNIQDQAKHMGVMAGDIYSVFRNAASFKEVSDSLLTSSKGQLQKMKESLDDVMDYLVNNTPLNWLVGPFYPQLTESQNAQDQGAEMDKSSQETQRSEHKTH
active: [20] -0.699
inactive: [1] 0.069 | [2] 0.018 | [3] 0.109 | [4] 0.022 | [5] 0.082 | [6] 0.01 | [7] 0.042 | [8] -0.12 | [9] -0.014 | [10] 0.013 | [11] -0.173 | [12] -0.259 | [13] -0.102 | [14] 0.153 | [15] -0.008 | [16] -0.01 | [17] 0.013 | [18] -0.033 | [19] 0

PGM3 isoform 4 (UniProt O95394)
inactive: [1] 0.013 | [2] -0.073 | [3] 0.021 | [4] 0.04 | [5] -0.01 | [6] 0.017 | [7] 0.04 | [8] 0.008 | [9] -0.044 | [10] 0.017 | [11] 0.003 | [12] 0.052 | [13] 0.092 | [14] 0.014 | [15] -0.034 | [16] -0.038 | [17] 0.026 | [18] 0.066 | [19] -0.084
active: [20] -0.235

PIKFYVE (UniProt Q9Y2I7)
inactive: [1] -0.012 | [2] -0.02 | [3] 0.005 | [4] 0.006 | [5] 0.004 | [6] 0.091 | [7] 0.109 | [8] -0.001 | [9] 0.054 | [10] 0.013 | [11] -0.182 | [13] 0.103 | [14] -0.031 | [15] -0.049 | [16] -0.032 | [17] 0.032 | [18] 0.168 | [19] -0.05 | [20] -0.239
active: [12] -0.499

PSMB4 (UniProt P28070)
Chain of UniProt P28070 (P28070 whole entry, looked up): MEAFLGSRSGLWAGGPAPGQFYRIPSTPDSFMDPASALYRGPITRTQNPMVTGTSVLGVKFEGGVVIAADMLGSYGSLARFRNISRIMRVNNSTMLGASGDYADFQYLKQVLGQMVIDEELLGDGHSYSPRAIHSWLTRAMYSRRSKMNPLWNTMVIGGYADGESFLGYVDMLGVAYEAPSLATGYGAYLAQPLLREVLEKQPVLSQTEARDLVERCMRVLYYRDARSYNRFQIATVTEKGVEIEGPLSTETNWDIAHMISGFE
inactive: [1] -0.026 | [2] 0.02 | [3] -0.075 | [4] -0.031 | [5] 0.023 | [6] -0.027 | [7] -0.029 | [8] 0.008 | [9] -0.008 | [10] -0.052 | [11] 0.073 | [12] 0.114 | [13] -0.043 | [14] -0.202 | [15] 0.011 | [16] 0.031 | [17] -0.028 | [18] -0.045 | [19] 0.021 | [20] 0.057

PYGB (UniProt P11216)
inactive: [2] 0.015 | [3] 0.008 | [4] 0.005 | [5] -0.074 | [6] 0.009 | [7] -0.023 | [8] -0.044 | [9] 0.012 | [10] 0.001 | [11] -0.199 | [13] 0.036 | [14] -0.045 | [15] -0.203 | [16] 0.023 | [17] 0.012 | [18] -0.004 | [19] 0.021 | [20] -0.071
active: [1] -0.284 | [12] -0.572

PIP4K2B (UniProt P78356)
Chain of UniProt P78356 (P78356 whole entry, looked up): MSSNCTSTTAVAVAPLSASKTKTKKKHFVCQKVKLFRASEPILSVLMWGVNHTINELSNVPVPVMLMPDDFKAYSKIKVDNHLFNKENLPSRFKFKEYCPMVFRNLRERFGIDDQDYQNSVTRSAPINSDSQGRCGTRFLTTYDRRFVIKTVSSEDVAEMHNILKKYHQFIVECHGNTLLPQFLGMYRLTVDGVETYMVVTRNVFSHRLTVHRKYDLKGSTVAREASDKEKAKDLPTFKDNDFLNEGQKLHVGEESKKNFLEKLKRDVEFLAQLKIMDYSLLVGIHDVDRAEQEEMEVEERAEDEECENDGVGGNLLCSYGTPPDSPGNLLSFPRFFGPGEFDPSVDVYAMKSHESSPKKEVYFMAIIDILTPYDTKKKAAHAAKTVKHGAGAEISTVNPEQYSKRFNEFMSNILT
active: [11] 0.573 | [12] 0.776
inactive: [1] -0.055 | [2] -0.048 | [3] 0.033 | [4] 0.026 | [5] -0.088 | [6] 0.045 | [7] 0.02 | [8] 0.039 | [9] -0.076 | [10] 0.004 | [13] -0.089 | [14] 0.015 | [15] -0.036 | [16] -0.054 | [17] 0.029 | [18] 0.005 | [19] 0.172 | [20] 0.231

PIP4P1 isoform 2 (UniProt Q86T03)
Chain of UniProt Q86T03 (Q86T03 whole entry, looked up): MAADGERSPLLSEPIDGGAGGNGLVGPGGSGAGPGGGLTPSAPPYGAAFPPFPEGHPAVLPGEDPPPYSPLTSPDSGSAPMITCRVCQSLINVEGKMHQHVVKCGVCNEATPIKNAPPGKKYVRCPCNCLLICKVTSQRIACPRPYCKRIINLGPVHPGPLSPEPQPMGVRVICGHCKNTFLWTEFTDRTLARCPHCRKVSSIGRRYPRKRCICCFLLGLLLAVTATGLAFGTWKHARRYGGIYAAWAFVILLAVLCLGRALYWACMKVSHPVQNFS
inactive: [1] -0.018 | [2] -0.001 | [3] -0.019 | [4] 0.039 | [5] 0.035 | [6] -0.198 | [7] -0.063 | [8] -0.002 | [9] -0.037 | [10] 0.001 | [11] -0.058 | [12] 0.112 | [13] -0.003 | [14] 0.008 | [15] 0.009 | [16] -0.074 | [17] -0.012 | [18] -0.016 | [19] 0.076 | [20] -0.262

PRKAR1B (UniProt P31321)
inactive: [1] 0.102 | [2] -0.019 | [3] 0.004 | [4] -0.057 | [5] 0.015 | [6] 0.04 | [7] -0.038 | [8] 0.133 | [9] -0.036 | [10] -0.12 | [11] 0.024 | [12] -0.054 | [13] -0.067 | [14] -0.063 | [15] 0.119 | [16] 0.12 | [17] -0.001 | [18] 0.042 | [19] 0.127
active: [20] 0.43

PGGHG (UniProt Q32M88)
Chain of UniProt Q32M88 (Q32M88 whole entry, looked up): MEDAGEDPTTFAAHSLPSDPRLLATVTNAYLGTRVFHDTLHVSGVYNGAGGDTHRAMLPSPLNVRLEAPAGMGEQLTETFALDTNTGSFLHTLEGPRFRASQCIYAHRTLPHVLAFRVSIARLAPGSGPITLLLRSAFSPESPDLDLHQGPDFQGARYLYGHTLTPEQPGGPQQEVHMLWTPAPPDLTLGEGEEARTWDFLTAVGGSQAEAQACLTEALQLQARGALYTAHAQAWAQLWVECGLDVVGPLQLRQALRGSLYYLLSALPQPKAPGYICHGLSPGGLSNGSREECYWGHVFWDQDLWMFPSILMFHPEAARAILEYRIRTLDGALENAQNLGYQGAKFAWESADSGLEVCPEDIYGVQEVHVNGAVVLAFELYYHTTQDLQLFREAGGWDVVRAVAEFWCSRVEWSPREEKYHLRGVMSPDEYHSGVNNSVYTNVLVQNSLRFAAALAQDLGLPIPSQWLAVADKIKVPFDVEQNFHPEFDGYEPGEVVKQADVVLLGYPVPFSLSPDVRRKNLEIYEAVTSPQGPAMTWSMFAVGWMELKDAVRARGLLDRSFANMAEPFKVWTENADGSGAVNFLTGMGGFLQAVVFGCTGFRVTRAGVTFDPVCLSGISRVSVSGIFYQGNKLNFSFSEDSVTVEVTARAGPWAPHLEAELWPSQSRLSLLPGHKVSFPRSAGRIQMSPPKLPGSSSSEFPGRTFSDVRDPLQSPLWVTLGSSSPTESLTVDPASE
inactive: [1] 0.017 | [2] -0.127 | [3] 0.197 | [4] -0.003 | [5] 0 | [6] -0.044 | [7] -0.091 | [8] -0.175 | [9] -0.003 | [10] 0.001 | [11] 0.012 | [12] 0.098 | [13] 0.051 | [14] 0.011 | [15] -0.094 | [16] -0.025 | [17] 0.069 | [18] 0.029 | [19] -0.025 | [20] -0.096

From the supplement of paper PMC10849652
